Source: the supplement of paper PMC9925115
± gives the uncertainty stated by the source.

Key:
FLX1 = test: cell viability z-score within plate (CellTiter-Glo), mean of 3 biological replicates; higher = higher viability relative to plate (less growth inhibition); details: 2 µM; time (hr): 120
Description: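 FLX1 fibrolamellar carcinoma cells (DNAJB1-PRKACA fusion), 600 cells/well in 384-well plates, treated with a Selleck kinase inhibitor library (L1200) at 2 uM for 5 days (120 hr); viability by CellTiter-Glo. A z-score was computed within each plate and averaged over three biological replicates.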

[1] = test system: FLX1 + dox-induced PRKAR1A G325D; test: difference in log2 fold change of viability vs plate median (dox-induced PRKAR1A G325D minus uninduced); higher = compound less effective when PKA is inhibited; details: concentration: not stated (2 or 5 uM); 5 days
Description: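 For each plate a log2 fold change vs the plate median was derived, and the values without dox were subtracted from those with dox, averaged over three biological replicates.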

| SMILES | cell viability z-score within plate (FLX1) | difference in log2 fold change of viability [1] |
| --- | --- | --- |
| COC(=O)c1ccc2c(c1)NC(=O)/C2=C(\Nc1ccc(N(C)C(=O)CN2CCN(C)CC2)cc1)c1ccccc1 [Nintedanib (BIBF 1120)] | 0.242 ± 0.43 | -4.27 |
| C[C@@H](Oc1cc(-n2cnc3ccc(CN4CCN(C)CC4)cc32)sc1C(N)=O)c1ccccc1C(F)(F)F | 0.737 ± 0.18 | -0.2 |
| CN1CCN(c2ccc3nc(-c4c(N)c5c(F)cccc5[nH]c4=O)[nH]c3c2)CC1 [Dovitinib (TKI-258, CHIR-258)] | 0.442 ± 0.46 | 0.0764 |
| CNC(=O)Nc1ccc(-c2nc(N3CC4CCC(C3)O4)c3cnn(C4CCC5(CC4)OCCO5)c3n2)cc1 | 0.631 ± 0.77 | 1.48 |
| FC(F)c1nc2ccccc2n1-c1nc(N2CCOCC2)nc(N2CCOCC2)n1 | 0.852 ± 0.61 | 0.435 |
| O=C(O)c1ccc(-c2c[nH]c3ncc(-c4ccccc4)cc23)cc1C1CCCC1 | -1.12 ± 1.1 | 0.0725 |
| O=C1NC(=O)C(c2ccccc2[N+](=O)[O-])=C1Nc1ccc(O)c(Cl)c1 | – | -0.00686 |
| N#CC(=C(/N)Sc1ccccc1N)/C(C#N)=C(\N)Sc1ccccc1N | – | 0.518 |
| C[C@H](Nc1ncnc2nc[nH]c12)c1cc2cccc(Cl)c2c(=O)n1-c1ccccc1 [Duvelisib (IPI-145, INK1197)] | – | -0.0226 |
| CN1CCN(S(=O)(=O)c2ccc(-c3cnc(N)c(C(=O)Nc4cccnc4)n3)cc2)CC1 | – | -0.529 |
| C#Cc1cccc(Nc2ncnc3cc(OC)c(OCCCCCCC(=O)NO)cc23)c1 | – | -0.131 |
| O=C(Cc1ccc(-c2ccc(OCCN3CCOCC3)cc2)cn1)NCc1ccccc1 | – | 0.213 |
| CO[C@H]1C[C@@H]2CC[C@@H](C)[C@@](O)(O2)C(=O)C(=O)N2CCCC[C@H]2C(=O)O[C@H]([C@H](C)C[C@@H]2CC[C@@H](OCCO)[C@H](OC)C2)CC(=O)[C@H](C)/C=C(\C)[C@@H](O)[C@@H](OC)C(=O)[C@H](C)C[C@H](C)/C=C/C=C/C=C/1C [Everolimus (RAD001)] | – | -1.32 |
